Drawing on the OligoGym collection, this text covers sensor-assay potency score (higher = more potent) for 40 sequences.
Also: reference of the scale not given here.

For one assay, the target named is DNAJC13. Nature of the assay: pooled miR-30 sensor sort-seq; sequence = guide strand. The conditions noted are these: shRNA.
TTCAATTACATTGCTTTGCAGT showed a sensor-assay potency score (higher = more potent) of -0.243.
For the sequence TTGTTGTGTAGAAACATGCCAG, the sensor-assay potency score (higher = more potent) was -0.232.
In turn, TACTAATTCACTCTGCTCCTTC showed a sensor-assay potency score (higher = more potent) of 0.364.
For TTTTCTACTTCTTTCTTCCAGG, the sensor-assay potency score (higher = more potent) is -0.404.
Still for that read-out and setting: next, TTAAGGAAGAGAATCAACCTAT: -0.138; TTGATTATTTTTGTACTCGATG: -0.943.
Still for that read-out and setting: the result for TATCTTTCAGTTCTTCTCGTGT reads -0.0145.
The same measure, in the same setting: next, TTGTCTCTAACATGCATCCGAT: -1.12; TTGAATTGCAGAACATATCCAG: 0.63.
TTGTGCTACTAATTCACTCTGC had a sensor-assay potency score (higher = more potent) of 0.635.
As for TAGACCAACAGTATCTGCTCGC, the sensor-assay potency score (higher = more potent) stood at 0.515.

A further assay addresses DNAJC19. Described as above. The following applies: shRNA.
For the sequence TTAAAAGCATAATTCGTCGATG, the sensor-assay potency score (higher = more potent) is -0.449.
TAAAATTGTAGCTCTGAGGCAT came in with a sensor-assay potency score (higher = more potent) of 0.463.
Turning to TAAATCTTTAGCTTCATTGATT, the sensor-assay potency score (higher = more potent) was -0.54.
TTTTTTAAAATTGTAGCTCTGA: the sensor-assay potency score (higher = more potent) came out at 0.364.
TTTATTAGTGTATAAATTCTAA: the sensor-assay potency score (higher = more potent) was -0.615.
In the case of ATGAACAATATTTCTATTCAGA, the sensor-assay potency score (higher = more potent) is -0.967.
For TTCAGTTTTGCTAACAGGGTTT, the sensor-assay potency score (higher = more potent) was -0.256.
Regarding TTCGTCGATGAGCATCTCTTAT, the sensor-assay potency score (higher = more potent) was -1.36.
In turn, TTTAAAAGCATAATTCGTCGAT had a sensor-assay potency score (higher = more potent) of 0.123.
In turn, TAAACAAGAAAATTATACCAAG came in with a sensor-assay potency score (higher = more potent) of -1.18.
For the sequence TTCACTTTTAAATACAAGGTTC, the sensor-assay potency score (higher = more potent) is -0.645.
The sequence TTGATATTGAGAACATTTCAGT came in with a sensor-assay potency score (higher = more potent) of -0.702.

Another assay addresses DNAJC4. The assay is described as above. The conditions noted are these: shRNA.
With TTGGGGGACTACCTGAGCGGAG, the sensor-assay potency score (higher = more potent) is -1.16.
As to TTGTCATGGACTGTGGTTCGTG, the sensor-assay potency score (higher = more potent) was -0.505.
TCGCTCAGCTCCACAAAGCGGC yielded a sensor-assay potency score (higher = more potent) of -1.13.
In turn, TGCATCTGCTTCACCTTCCTGA yielded a sensor-assay potency score (higher = more potent) of -0.639.
Still for that read-out and setting: next, TAGCCGTTGTCGCTCCTGCTGA: -1.23; TTGTTTGTGTTGCTGCTGCCTC: -0.896; TAGAAGGCTGTGATGATCCGAT: 0.303.
In turn, TTTGGTGGGCAGACTTGTCATG returned a sensor-assay potency score (higher = more potent) of -0.548.
The sequence TTGTCGCTCCTGCTGAAGGATG yielded a sensor-assay potency score (higher = more potent) of -1.56.
TTTGGGGGACTACCTGAGCGGA gave a sensor-assay potency score (higher = more potent) of -1.85.
In the case of TTAACTTCCTCAGTGCTGGCAC, the sensor-assay potency score (higher = more potent) is 0.72.
TTCATCCATGAAGTTAAGGTGC gave a sensor-assay potency score (higher = more potent) of -0.818.

A further assay concerns the target DNAJC8. The assay is described as above. The conditions noted are these: shRNA.
The sequence TTTCTAACCATCACAATTCAGT had a sensor-assay potency score (higher = more potent) of -0.77.
Same read-out and setting: the result for TTGAGCTTCAATCTCTTCTTCC reads 0.0915; that for TGTAACTTCAGGATCTATCTGA, 0.809.
For the sequence TTTCACAGTGTGTTCCACGTAT, the sensor-assay potency score (higher = more potent) was determined as 0.15.
In turn, TTGTCTGTTTATATACAGCTTG had a sensor-assay potency score (higher = more potent) of -0.738.
